Results taken from PubChem BioAssay (NCI).
Values joined by “and” are separate entries in the source; they are usually repeats but may differ in a detail not shown here. Equal values may be shown once. About 83,000 compounds went through this panel and 20% of them were active in at least one assay; those are over-represented in the sample as a whole.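 Plates (96-well) were seeded with cells, treated with compound at one concentration, and incubated for 48 hours before percent growth was determined.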 Active and inactive are the calls of the source. How the source made its calls: active means growth percent below 10; inactive means the rest.

Test system: MDA-MB-468 breast
Test: NCI-60 one-dose screen, 48 h (100 = growth as untreated, 0 = no growth, -100 = all killed)
Settings: 10 µM unless noted

Structure (SMILES)	growth
NC(=O)c1ncn([C@@H]2O[C@H](CO)[C@@H](O)[C@H]2O)n1	83.7% (inactive)
CCOC(=O)c1cc2c(n1C)-c1nc(NC(C)=O)sc1CCC2	79.8% (inactive)
CCCc1c(C)nc2scc(-c3ccc(Cl)cc3)n2c1=O	97.9% (inactive)
O=C(O)c1cc(N=Nc2ccc(-c3ccc(N=Nc4c(S(=O)(=O)O)cc5ccc(Nc6ccccc6)cc5c4O)cc3)cc2)ccc1O	124% (inactive)
CC(=O)c1cnc2ccc(-c3cc(Cl)c(O)c(Cl)c3)nc2c1NC1CCC(CN(C)C)CC1 (stereo not drawn)	-62% [2.5 µM] (active)
COc1cc([C@@H]2c3cc4c(cc3[C@H](SC(=N)N)[C@H]3COC(=O)[C@H]23)OCO4)cc(OC)c1OC	-4.2% (active)
CN1C(=O)N(C)C2C1NN=c1s/c(=C\c3c[nH]c4ccccc34)c(=O)n12 (stereo not drawn)	39.5% (inactive)
COc1ccc(C(=O)C2=CC(=O)C(=O)C2)cc1OC	108% (inactive)
Cc1cccc(-[n+]2noc(N)n2)c1	96.4% (inactive)
NS(=O)(=O)N(c1cc(C(F)(F)F)cc(C(F)(F)F)c1)C1CCN(Cc2ccc(C(F)(F)F)cc2)CC1	-42.5% (active)
CC(=O)O.CC(=O)O.O.[Fe]	100% (inactive)
CC1=CC(=O)CC(C)(C)[C@@]1(O)/C=C/C(C)=C\C(=O)O	-45.1% (active)
COc1ccc(/C=N/NC2=NC3C(S2)N(C)C(=O)N3C)cc1 (stereo not drawn)	-8.86% (active)
COc1cc(/C=C2\CCCC3=C2N=C2SC(C)=NN2C3c2cc(OC)c(OC)c(OC)c2)cc(OC)c1OC (stereo not drawn)	19.8% (inactive)
Cc1nn(-c2ccc(Cl)cc2)c(=O)n1CCn1cnc2ccccc21	117% (inactive)
COc1ccccc1NC(=O)C1=C(C)NC(C)=C(C(=O)Nc2ccccc2OC)C1c1cccc([N+](=O)[O-])c1	74.3% (inactive)
C[C@@H]1C[C@H]2C(=O)OCC(NC(=O)[C@H](Cc3cc(F)cc(F)c3)NC(=O)Nc3ccc(Cl)cc3F)C(=O)N3CCC[C@H]3C(=O)N3CCCC[C@H]3C(=O)N[C@@H](C)C(=O)N2C1 (stereo partly drawn)	-6.95% (active)
CCOc1ccc(/C=C(\C#N)c2cc3ccccc3[nH]2)cc1	33.4% (inactive)
NS(=O)(=O)c1ccc(Nc2nc(Nc3ccccc3)nc(N3N=C(c4ccc(Cl)cc4)CC3c3ccc(Cl)cc3)n2)cc1 (stereo not drawn)	26.4% (inactive)
N#Cc1c2cccnc2c2nnc3cc(Cl)c(Cl)cc3n12	-56% (active)
COc1cc2c(cc1OC)C(=O)/C(=C/c1cc(-c3ccc4c(c3)OCO4)n[nH]1)C2	-26.4% (active)
O=C(CNC(=O)c1cccc2ccccc12)Nc1ccccc1Oc1ccccc1	19.7% (inactive)
Nc1c(C(=O)c2ccccc2)sc2nc(-c3cccs3)ccc12	3.08% (active)
COc1cc(Br)c(OC)cc1Br	95.5% (inactive)
CNC(=O)c1cc(Oc2ccc3nc(NC(=O)Nc4ccc(Cl)c(C(F)(F)F)c4)sc3c2)ccn1	-5.09% (active)
CCCC(=O)OCC1OC(n2cnc3c(=S)nc[nH]c32)C(OC(=O)CCC)C1OC(=O)CCC (stereo not drawn)	70.8% (inactive)

Structure (SMILES)	growth
COc1cc(C2=C(c3cn(C)c4ccccc34)COC2=O)cc(OC)c1OC	16% (inactive)
CCCCOC(=O)c1cccc([N+](=O)[O-])c1	101% (inactive)
COC(=O)c1c2c(c(C)[n+]([O-])c1C)C(=O)C=C(NCc1ccc(F)c(F)c1)C2=O	-78.4% (active)
Cc1nc2sc(C(=O)Nc3cccc(Cl)c3C)c(N)c2cc1C(=O)/C=C/c1ccccc1	4.69% (active)
CCN=C1C=CC(=C(c2ccc(N)cc2)c2ccc(N(CC)CC)c(C)c2)C=C1	-32.9% (active)
Cc1ccc(Cl)cc1NC(=O)c1cc2ccccc2cc1O	-58.7% (active)
O=C1c2cccnc2C(=O)c2c1c(C(=O)OCCc1ccccn1)c1ccccn21	-23% (active)
O=C(Nc1cccc(Oc2nnc(Cl)c3ccccc23)c1)Nc1ccc(Cl)c(C(F)(F)F)c1	-44.8% (active)
Nc1ccc(S(=O)(=O)Nc2ccsc2-c2nc(-c3ccccc3)no2)cc1	43.1% (inactive)
O=C(CNc1ccc(Cl)cc1)Nc1ccc(-c2nc3ccccc3s2)cc1	-11.2% (active)
COc1ccc(/C=C2\Oc3cc(OCCN4CCCC4)ccc3C2=O)c(OC)c1	86.5% (inactive)
CCN(CC)CCNc1ccc(C)c2sc3cc(Cl)ccc3c(=O)c12	14.4% (inactive)
CCOC(=O)NC(=S)n1oc(=O)c2ccccc21	106% (inactive)
Cc1occc1-c1nc2s/c(=C\c3cn(-c4ccccc4)nc3-c3ccccc3)c(=O)n2n1	89.8% (inactive)
C=C(C)[C@@H]1CC[C@]2(C(=O)N3CCN(CC)CC3)CC[C@]3(C)[C@H](CC[C@@H]4[C@@](C)(CCC(=O)N5CCN(CC)CC5)[C@H](C(=C)C)CC[C@]43C)[C@@H]12	43.4% (inactive)
O=C(N(c1ccccc1)c1ccccc1)n1cc(I)c2nc(Cl)nc(Cl)c21	27.8% (inactive)
Cc1c(O)cc(-c2cnc(N/N=C/c3ccccc3)s2)c(O)c1C	61.6% (inactive)
O=[N+]([O-])/C(=C/C=C/c1ccccc1)c1ccccc1	2.79% (active)
CCCCc1ccc(Nc2ccc(Nc3ccc(CCCC)cc3S(=O)(=O)O)c3c2C(=O)c2ccccc2C3=O)c(S(=O)(=O)O)c1	112% (inactive)
COc1cc(C(C)=C(c2ccc(OCCN(C)C)cc2)c2ccc(OCCN(C)C)cc2)ccc1F	93.3% (inactive)
O=C1OCC2=C1C(c1ccccc1)c1cc3c(cc1N2CCO)CCC3 (stereo not drawn)	15% (inactive)
Nc1cc(-c2nc3sccn3c2-c2ccnc(NCCCNS(=O)(=O)c3ccc(F)cc3)n2)ccc1F	41.7% (inactive)
COc1cccc(C(c2cc3c(cc2O)OCO3)N2CCOCC2)c1OC (stereo not drawn)	90.6% (inactive)
C=C(C)[C@@H]1CC[C@]2(CN)CC[C@]3(C)[C@H](CC[C@@H]4[C@@]5(C)CCCNC(C)(C)[C@@H]5CC[C@]43C)[C@@H]12	-65.5% (active)
CNc1cc(-c2cccc(OC(F)(F)F)c2)nc2ccc(N3CCCC3)cc12	-69.7% (active) and -68% (active) and -66.2% (active)
O=C(CCN1C(=O)/C(=C/c2ccccc2)SC1=S)N1CCOCC1	51.9% (inactive)

Structure (SMILES)	growth
CNC(=O)NCC1OC(n2cnc3c(NC(=O)Nc4ccccc4)ncnc32)C(O[Si](C)(C)C(C)(C)C)C1O[Si](C)(C)C(C)(C)C (stereo not drawn)	35.8% (inactive)
COc1cc(/C=C/C(=O)CC(=O)/C=C/c2cc(Br)c(OC)c(OC)c2)cc(Br)c1OC	97.2% (inactive)
Cc1c(C2=CCCCC2)c2ccccn2c1C(=O)c1cccc(S(=O)(=O)N2CCOCC2)c1	51.5% (inactive)
Cc1cccc2c3c(sc12)C(c1ccc(F)cc1)C(C#N)=C(/N=C/c1ccc(Cl)cc1)O3 (stereo not drawn)	36.2% (inactive)
CC(=O)Oc1ccccc1C(=O)Nc1ccc(C(=O)/C=C/c2ccncc2)cc1	4.04% (active)
C=C(C)[C@@H]1CC[C@]2(C(=O)NC3CCCCC3)CC[C@]3(C)[C@H](CC[C@@H]4[C@@]5(C)CCCNC(C)(C)[C@@H]5CC[C@]43C)[C@@H]12	-85.4% (active)
O=c1oc2ccc(Cl)cc2c(=O)n1-c1ccc(Cl)cc1F	2.01% (active)
O=[N+]([O-])c1ccc(NS(=O)(=O)c2ccccc2)c2ccccc12	17% (inactive)
C[C@@H](C(=O)O)c1ccc2c3cc(Cl)ccc3n(Cc3cc(=O)oc4ccc(Cl)cc34)c2c1	113% (inactive)
COc1ccc(/C=C2\Oc3cc(OCCN4CCC(Cc5ccccc5)CC4)ccc3C2=O)cc1OC	31% (inactive)
CN(C)C/C=C/C(=O)Nc1cc2c(Nc3cccc(Cl)c3F)ncnc2cc1OCCOC(F)F	-44.6% (active)
COC(=O)c1[nH]nc2c1C1(C(=O)c3cccc4cccc1c34)C(C#N)=C(N)O2 (stereo not drawn)	86.3% (inactive)
CCN1C(=O)N(CC)C2C1NN=c1s/c(=C\c3ccc(Cl)cc3Cl)c(=O)n12 (stereo not drawn)	5.35% (active)
COc1ccc(C(=O)/C=C/c2ccc(OCc3ccc(C)cc3)c(OC)c2)cc1OC	49.9% (inactive)
COc1ccc(-c2nc(SCCC(C)C)nc(N/N=C\c3cccc(Cl)c3)c2C#N)cc1	95.9% (inactive)
CCOC(=O)c1c(C)nn(CC(O)c2ccccc2)c1NC(=O)Nc1cccc(F)c1 (stereo not drawn)	82.6% (inactive)
C#C[C@]1(O)CC[C@H]2[C@@H]3CC=C4c5sc(-c6cccc(F)c6)nc5CC[C@]4(C)[C@H]3CC[C@@]21C	71.1% (inactive)
COc1cc2c(c(OC)c1OC)-c1ccc(NNC(N)=S)c(=O)cc1[C@@H](NC(C)=O)CC2	-14.2% (active)
CCCCCCCCCCCCCCCCCC(=O)[O][Sn]([CH2]CCC)([CH2]CCC)[CH2]CCC	-96.2% (active)
CN1CCN(c2ccc(C(=O)/C=C/c3ccc(Cl)c(C(F)(F)F)c3)cc2)CC1	18.4% (inactive)
CN1C(=O)N2CN3CCCN(C3)CN3C(=S)NC1C23 (stereo not drawn)	102% (inactive)
CN(C)CCCNc1c2ccccc2nc2ccccc12	83.4% (inactive)
Cc1cc(CC(=O)O)n(C)c1C(=O)c1ccc(Cl)cc1	101% (inactive)
OC(c1ccccc1)(c1ccccc1)c1ccccc1-c1ccccc1	69.1% (inactive)
Nc1nc(=S)c2ncn(C3OC(CO)C(O)C3O)c2[nH]1 (stereo not drawn)	114% (inactive) and -12.1% (active)
COC(=O)[C@]12CC[C@@H](C)[C@H](C)[C@@H]1C1=CC[C@@H]3[C@@]4(C)C[C@@H](OC(C)=O)[C@H](OC(C)=O)[C@@](C)(COC(C)=O)[C@@H]4[C@H](O)C[C@@]3(C)[C@]1(C)CC2	-6.62% (active)
